Measured values taken from PubChem BioAssay (NCATS).
Records with an inconclusive call do not appear. The source made the active and inactive calls. The call rests on the fitted dose curve; in most records, active means well fitted cell-killing curve with a large enough effect; inconclusive means small, poorly fitted or top-dose-only effect; inactive means flat fitted curve, though single readings scatter.

Assay: qHTS of pediatric cancer cell lines to identify multiple opportunities for drug repurposing: Primary screen for U-2 OS cells (AID 1347096);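 further: plate controls were DMSO wells for no effect and bortezomib positive control wells for full effect; nearly all actives have a fitted effect of over 50% in size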
Conditions: U-2 OS viability, CellTiter-Glo luminescence, 48 h; series mostly up to 46 µM; activity change, negative = cytotoxic: at the top concentration
Procedure, shortened: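 Cells (500-1,000/well) rested 5 h, then received compounds for 48 h; metabolically active cells were measured by CellTiter-Glo luminescence. Final concentrations spanned up to 46 µM (MIPE, 11-point) or 0.59 nM-46 µM (NPC, 8-point) in primary screens, 11-point in follow-ups.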

Structure (SMILES) | activity change, negative = cytotoxic
Cn1c(=O)c2c(ncn2CC(=O)O)n(C)c1=O | 18.7% (inactive)
O=[N+]([O-])c1nccn1CO[C@@H](CO)[C@H](O)CO | -5.21% (inactive)
CC(=O)OCC(=O)Nc1cc(C#N)cc(NC(=O)COC(C)=O)c1Cl | 3.57% (inactive)
CC1(C)O[C@@H]2C[C@H]3[C@@H]4C[C@H](F)C5=CC(=O)C=C[C@]5(C)[C@@]4(F)[C@@H](O)C[C@]3(C)[C@]2(C(=O)CO)O1 | -5.38% (inactive)
CCCC(=O)Nc1ccc(O)c(C(C)=O)c1 | 14.7% (inactive)
O=[N+]([O-])c1cncn1CCN1CCOCC1 | 19.1% (inactive)
CCOc1ncc(F)c(=O)[nH]1 | 6.67% (inactive)
CCc1cc(S(=O)(=O)O)c2cc(C(C)C)cccc1-2 | 3.95% (inactive)
Cc1ccccc1N1CCN(CCc2nnc3n2CCCC3)CC1 | 2.39% (inactive)
CN1C(=O)c2ccccc2C1=O | -4.96% [at 92.7 µM] (inactive)
Nc1nnnn1-c1ccccc1 | 2.72% (inactive)
CCOC(=O)c1ccc(NC(=O)CN2CCCCC2)cc1 | 4.97% (inactive)
Brc1ccccc1-c1ccccc1 | 14.7% [at 92.7 µM] (inactive)
CCNC(=O)NCCCOc1cccc(CN2CCCCC2)c1 | -10.9% (inactive)
CO/N=C(/C(=O)N[C@@H]1C(=O)N2C(C(=O)OCOC(=O)C(C)(C)C)=C(C)CS[C@H]12)c1csc(N)n1 | -1.55% (inactive)
Cc1c(N)cccc1C(F)(F)F | 11.8% (inactive)
OC[C@]1(O)OC[C@@H](O)[C@H](O)[C@@H]1O | 12.1% (inactive)
COC(=O)c1cc(Cl)ccc1OC | -0.809% (inactive)
CCCc1ncc(C(=O)O)s1 | 10.8% (inactive)
CCOc1ccc(NS(=O)(=O)c2ccc(N)cc2)nn1 | 12.4% (inactive)
CCCc1c2oc(C(=O)O)cc(=O)c2cc2c(=O)cc(C(=O)O)n(CC)c12 | 6.91% (inactive)
